Results as given in PubChem BioAssay AID1508600 (Functional Genomics Laboratory (NCATS/FGL), 2020).
About 3,700 (7%) of roughly 53,000 sequences were called active. Shown is part of a subset that was picked to be rich in actives. A number with no mark means an inactive call.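 The calls were made as follows: active = gene knockdowns whose robust z-score for IL-1 alpha signal is at least 2 or at most -2, so actives lie on both sides; inactive = the rest.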

assay: Components of the Cytosolic LPS Sensing Pathway: Gene Identification via Genome-wide siRNA Screen; settings: RAW264.7 macrophages, IL-1a HTRF, actives lie on both sides, screened at 100 nM (by protocol), cells primed 5 h with Pam3CSK4 first;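 also: robust z of the log signal after scaling to non-targeting control siRNA wells of the plate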
Method in brief: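 Using IL-1a HTRF as read-out, the screen measured release from RAW264.7 cells after 48h siRNA knockdown (100 nM), 5 h Pam3CSK4 priming and 24 h cytosolic LipidA. Values were expressed relative to negative-control wells as robust z-scores.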

Going from GGAGCAUUCUCCAUCUAGCTT against Dennd2d to GGAGGAGUCUUGAAUCCAGTT against Yod1, the z-score rises from -1.41 to -0.122.

First: GGACUUGGUGACUUACUUCTT against Smpdl3b
Second: GGAGACAGUUCAGAAGUGGTT against Glp2r
The z-score of the first is lower: -1.42 for the first, 0.0837 for the second.

First: GAAGUCUGUGACCAGUUCCTT against Fgf2os
Second: CCCUGAAACCUCGGUGUUUTT against Vmac
The z-score of the first is lower: 0.735 for the first, 1.34 for the second.

First: GGAACUGGAGAUGCACAGCTT against Mtcl1
Second: GGUUAUGUGUUCCAUAGAUTT against Pcdhb13
The z-score of the first is higher: 1.2 for the first, 0.248 for the second.

First: GGAUAAACAGCUGAAGGUGTT against Ccs
Second: GGCCGUUUUUUGGCAUCGUTT against Acss1
The z-score of the first is higher: 0.762 for the first, -1.71 for the second.

Going from GGUAAUCCUGACUUCGUGGTT against Asb17 to GCCGUAUUCAUUAAUAAAGTT against Ash1l, the z-score falls from 0.915 to 0.0753.

Going from CGAUUUCACAAAAACAUGATT against Vta1 to GGUGUUGGAGACCAUGGAUTT against Clcn6, the z-score rises from -0.394 to 0.829.

First: GCAAUCGACCGCAUCCUAATT against Gm4827
Second: GGGCUCCAAUUUGCUACCATT against Grp
The z-score of the first is lower: -1.32 for the first, 0.342 for the second.

Compared with GCAGCAAUCAGAUCAUGUATT against Platr26, GGUCCAGAUUGCUUAGAUGTT against Zbtb11os1 is higher in z-score: -0.694 for the first, -0.398 for the second.

Compared with CCUUAUACCAUAGAGAACATT against Bfar, GGCUUCAAGGACUUUACAATT against Mefv is higher in z-score: 1.14 for the first, 1.62 for the second.

First: GGUGUGCUCUGUAAAUCAUTT against Trappc2
Second: GGAUGAGCAUAAAAGUCCUTT against Atf7ip
The z-score of the first is higher: 0.656 for the first, -0.536 for the second.

Compared with CCUGUCACAGAUGUAUGUGTT against Rnf149, GGAAUCUCCACCAUACAGGTT against Vmn1r26 is lower in z-score: 0.331 for the first, -0.263 for the second.

Going from GGACGGUAGCCAUAUUAAUTT against Spink2 to GGCUGAAGUUCAUGAUGGCTT against Cd209d, the z-score rises from -0.385 to 1.7.

Going from GGCGAUUAUGGAAAAAUGUTT against Osbpl11 to GGCCUUUAUUCUAUGCAGUTT against Htr3a, the z-score rises from -0.431 to 1.59.

Compared with GGAAAAAACGCACCAGCAUTT against Pou2f1, GGACAAAGAAAAAGAUUCCTT against Stxbp6 is lower in z-score: 0.0271 for the first, -0.169 for the second.

Compared with CCUGGAACAUAGAUGUAUATT against Jmjd4, GGUCUUUUCUACAUGUGGATT against Olfr389 is lower in z-score: 0.484 for the first, 0.268 for the second.

Compared with GGAUGCUGAAGUGAAGGACTT against Myt1, GCAUGUAGCCUGGCCUUCUTT against Zfp458 is lower in z-score: -0.157 for the first, -0.591 for the second.

First: GGAAUUUUACCUUUUGGAUTT against Tm9sf3
Second: GGUCUCACUGAAAAUGAAATT against Ces1g
The z-score of the first is higher: 0.408 for the first, -0.656 for the second.

Compared with GGCUUGUCGUCCUGGUGUATT against Rprd2, GGCCUACAUCAUUCACUCCTT against Olfr64 is lower in z-score: 0.219 for the first, -0.384 for the second.

Going from GGAGGAUCUAUACCACGGUTT against Npffr2 to GGUUCGAGUCUCUUACUCUTT against Pou4f3, the z-score falls from 0.565 to -0.574.

Going from GGGUGACCUUUACGUCUUCTT against Reep1 to GGGAGAAGAAUUUGAACAGTT against Ak1, the z-score rises from 0.0877 to 0.557.

Compared with GGGAUGCGGAGGUUUAAGATT against Dhx37, GGAGCUAAAGCUGCUGAUUTT against S100g is lower in z-score: 0.815 for the first, -0.404 for the second.

Compared with CCCAGGACGACGACUUUUUTT against Pnmal1, GGUUUUGGGCAAAAUUGAGTT against Edf1 is lower in z-score: -0.0664 for the first, -0.899 for the second.

Going from CCAAUGCAAUGUUAGCUUUTT against Tas1r3 to GCCAUGGCAUAAAAACUGGTT against P2rx6, the z-score falls from 0.898 to -0.329.

Going from CCACAUGAUCCUAACUUUGTT against Pqbp1 to CCUGAUAAGCAAAUACGGCTT against Rep15, the z-score falls from -0.157 to -0.893.

Going from CCUGAAGCCUCAAUACACATT against Ugt1a1 to “GGAUGAUCACAAAGGUAUATT against 4632404H12Rik”, the z-score falls from 0.967 to 0.0665.

Going from CCCAGUUGGUGUUUAUAUATT against Ppp3cb to GGAGAUUUCAUGAACUCUGTT against Srrm3, the z-score falls from 0.115 to -0.141.

First: GGCCAGGAAAAAAUCUGCATT against Neu1
Second: GGGUUUGACCUGAUUUCUCTT against Col9a1
The z-score of the first is lower: -0.293 for the first, 0.305 for the second.

Compared with GGUUACCUCCACCAGAUCATT against Avpi1, GGCGGUAACCACUUUCACGTT against Mycn is lower in z-score: -0.326 for the first, -0.567 for the second.

Compared with GGAAGAAAUGGAAUUGAAGTT against Pcdhga6, GGAUGAUCAAGACAAGCAGTT against Nobox is lower in z-score: 0.649 for the first, -0.763 for the second.

Compared with CCUUGGGAAUUACCCAGAGTT against Cage1, GCCGUUCCCAUUAUCGUUUTT against Tmem87a is lower in z-score: -0.565 for the first, -0.693 for the second.

Going from GGAAGGUGGAGAAAAUCCGTT against Hhipl2 to GGAAGAUACUAAUAGAGUATT against Enpep, the z-score falls from 0.585 to -0.00304.

Compared with GGACGACAACGACAUCAUGTT against Sfrp2, GGGACCAAAGGAAACUUCATT against Eif2s3y is lower in z-score: 0.475 for the first, -0.14 for the second.

Going from CCCAGGUGAUUCUGAUAUUTT against Rpl30 to GGUACAUUGGCAUUGUGAATT against Hnrnpf, the z-score falls from 0.534 to 0.525.

First: GCCUCCUUUGCUUCAUUUCTT against Fcer1g
Second: GGUCUUCUGAAGAUGGCGUTT against Pja2
The z-score of the first is higher: 1.83 for the first, 1.39 for the second.

First: GCAACAAGUCUGGAGACAATT against Pebp1
Second: GGAGUUCCAGAAGCUUCUATT against Vwa3b
The z-score of the first is higher: -0.595 for the first, -1.72 for the second.

First: GCGGCUCUUACGAGGUUUATT against Upk3a
Second: GGGAGUUAUGUUGGUAUCATT against 1700029F12Rik
The z-score of the first is higher: 0.024 for the first, -1.38 for the second.

Going from GGACUUCUUCUAUUUCAUATT against Fam20a to GGAAAACACGUUCACUAUATT against Elp2, the z-score rises from -0.986 to 0.021.

Compared with GGAGUCUCCAAUGAAAUGUTT against Kcnma1, GCUAAACGAGUUAUUGGUGTT against Ecpas is higher in z-score: -0.464 for the first, 0.829 for the second.

First: GGAGAAACUGGCUUUCUCUTT against Zp3
Second: GCGGCAAGUGGACUUUUCATT against Dlc1
The z-score of the first is higher: 0.918 for the first, -1.09 for the second.

First: GCCCAGUUUGUCACAAAGCTT against Sorl1
Second: CCCUAGUGCAGUGAUAACUTT against 1700016D06Rik
The z-score of the first is lower: -0.276 for the first, 0.938 for the second.

Compared with CCCAACAAGAGUAUCUAUGTT against Foxh1, GGCAUCUCUCCAAUAACCUTT against Fbxw2 is lower in z-score: -0.125 for the first, -1.2 for the second.

In the case of CGGGUAAUAAGGAUUUGGGTT against Cadm4, the z-score is reported as 2.05 (active).
With GCUAGGUGGGCAACUGUAUTT against Lpar3 the z-score was 2.12 (active).
In the case of GGAAAUUGUCAGGUCCUACTT against Rad50, the z-score is reported as 2.94 (active).
For GGCAAGCCAGAGAAACUGATT against Rbm42, the z-score was 6.18 (active).
In the case of GCUAGAAAGGACUUCGUGGTT against Pla2g4f, the z-score is reported as -2.36 (active).
With CGUGAUGUACAUGCAGGAUTT against Slc48a1 the z-score was 2.83 (active).
For GGAGAAACGAAAAGACUCUTT against Brpf1, the z-score was -2.25 (active).
With GGAGGAUACAGUGGAGGGATT against Fbxl19 the z-score was 2.81 (active).
For CCACCAGGGAUCGUUAUAATT against Phyh, the z-score was 2.25 (active).
In the case of CCAGACGCGUAACUGCUACTT against Cox6b2, the z-score is reported as 3.26 (active).
For GGAAUGUUGGAAUCAAUUGTT against Gcm1, the z-score was 2.83 (active).
In the case of GGUGGCAGACUGUGUUUAUTT against B3gnt8, the z-score is reported as -2.08 (active).
With “GGACUUGGAAGUAAUUUUCTT against C230071H18Rik” the z-score was 2.06 (active).
In the case of GCUAGGUCAGGGAGUUUUATT against Exosc2, the z-score is reported as 3.33 (active).
For GGCCUAAACACGGUUUUCATT against Ppm1n, the z-score was 3.72 (active).
For GGGUCUGCUACAUCUUCGGTT against Ino80e, the z-score was 2.27 (active).
In the case of “GGUUCCCUUUUUCAUCUAATT against 4632433K11Rik”, the z-score is reported as 3.08 (active).
With GGAGCAUUCAAAUUACAUCTT against Ccni the z-score was 4.62 (active).
For GGAAAUUUGUAUCCCGAGUTT against Trp53, the z-score was -2.14 (active).
For UGGACUUGCUUCUCACAUCTT against Olfr694, the z-score was -2.22 (active).
For CGAUGAGAGUCCACUCCCATT against Cox18, the z-score was -3.19 (active).
In the case of GGUUCUACAGAUGUUUUCUTT against Tnfrsf22, the z-score is reported as 3.84 (active).
With GCUAAGCGGAAUGCACUCGTT against Cxcl5 the z-score was -2.23 (active).
